The nature of assay [1]: p53 stabilisation in HPV-positive human cells, imaging, p53-positive nuclei imaging, 24 h, 48 h (AID 1508601). To be noted: 24/48 h.
The target in assay [2] is Cellular tumor antigen p53 (Homo sapiens) (UniProt P04637). The description is as above. Particulars: 24/48 h, stronger effect = higher value.
Where [3] appears, read: measured here: cell number at 24 h, Library stock concentration: 10 mM.
Where [4] appears, read: measured here: cell number at 48 h, Library stock concentration: 10 mM.
[5] abbreviates: Library stock concentration: 10 mM.
[6] abbreviates: measured here: p53 positive nuclei at 24 h, Library stock concentration: 10 mM.
Setting [7] is: measured here: cell number at 24 h, Library stock concentration: 80 uM.
[8] abbreviates: measured here: cell number at 24 h, Library stock concentration: 400 uM.
Setting [9] is: measured here: cell number at 24 h, Library stock concentration: 2 mM.
Setting [10] is: measured here: cell number at 48 h, Library stock concentration: 80 uM.
Where [11] appears, read: measured here: cell number at 48 h, Library stock concentration: 400 uM.
Where [12] appears, read: measured here: cell number at 48 h, Library stock concentration: 2 mM.
Where [13] appears, read: Library stock concentration: 80 uM.
Where [14] appears, read: Library stock concentration: 400 uM.
[15] abbreviates: Library stock concentration: 2 mM.
[16] abbreviates: measured here: p53 positive nuclei at 24 h, Library stock concentration: 80 uM.
The mark [17] stands for this setting: measured here: p53 positive nuclei at 24 h, Library stock concentration: 400 uM.
Where [18] appears, read: measured here: p53 positive nuclei at 24 h, Library stock concentration: 2 mM.
The mark [19] stands for this setting: measured here: cell number at 24 h, concentration not given here.
Where [20] appears, read: measured here: cell number at 48 h, concentration not given here.
Where [21] appears, read: measured here: p53 positive nuclei at 24 h, concentration not given here.

8 compounds from PubChem BioAssay AID1508601 (ICCB-Longwood Screening Facility, Harvard Medical School, 2020) can be followed below.

Several values for one entry are separate records, joined by “and”; a condition that tells them apart may be missing. Identical values can stand only once. Hit rate of the full screen: of about 5,700 compounds, about 85 (1%) were called active. This is one part of a sample in which actives are shown more often than they occur. No stated cut-off is given here; in the data, active means p53-positive nuclei above about 36% (passing the limit was not always enough); inactive means the rest. Some structures have more than one record in an assay (separate samples or runs), and their calls can disagree.

Cellular tumor antigen p53 (Homo sapiens), sequence (P04637 whole entry, looked up): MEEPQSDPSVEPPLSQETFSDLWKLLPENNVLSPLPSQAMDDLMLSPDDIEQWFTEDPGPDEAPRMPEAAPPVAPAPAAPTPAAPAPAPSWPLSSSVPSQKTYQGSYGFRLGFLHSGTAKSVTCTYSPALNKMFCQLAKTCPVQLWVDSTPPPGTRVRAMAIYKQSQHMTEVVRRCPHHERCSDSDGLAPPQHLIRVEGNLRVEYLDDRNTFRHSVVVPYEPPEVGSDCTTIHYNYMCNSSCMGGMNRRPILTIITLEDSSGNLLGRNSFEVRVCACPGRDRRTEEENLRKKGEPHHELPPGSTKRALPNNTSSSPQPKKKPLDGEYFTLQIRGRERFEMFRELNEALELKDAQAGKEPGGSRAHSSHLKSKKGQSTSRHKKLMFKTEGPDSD

For `CNC(=O)c1ccc(Nc2ncc(C(F)(F)F)c(NCc3nccnc3N(C)S(C)(=O)=O)n2)cc1`, the nuclei count, normalised in assay [1] (measured here: cell number at 24 h, Library stock concentration: 46 uM) was found to be 91.8%; in assay [1] (measured here: cell number at 24 h, Library stock concentration: 278 uM) it was 82%; in assay [1] (measured here: cell number at 24 h, Library stock concentration: 1.67 mM) it was 95.8%; in assay [1] (setting [3]) it was 47.5%; in assay [1] (measured here: cell number at 48 h, Library stock concentration: 46 uM), 91.6%; in assay [1] (measured here: cell number at 48 h, Library stock concentration: 278 uM) it was 86.7%. Moreover, the nuclei count, normalised was 108% in assay [1] (measured here: cell number at 48 h, Library stock concentration: 1.67 mM) and 33.5% in assay [1] (setting [4]). Moreover, the p53-positive nuclei, normalised in assay [2] (Library stock concentration: 46 uM) is -0.225% (inactive); in assay [2] (Library stock concentration: 278 uM) it was -0.256% (inactive); in assay [2] (Library stock concentration: 1.67 mM), 0.138% (inactive); in assay [2] (setting [5]), 14.9% (inactive); in assay [2] (measured here: p53 positive nuclei at 24 h, Library stock concentration: 46 uM), -0.00777%; in assay [2] (measured here: p53 positive nuclei at 24 h, Library stock concentration: 278 uM), -0.0569%. Moreover, the p53-positive nuclei, normalised in assay [2] (measured here: p53 positive nuclei at 24 h, Library stock concentration: 1.67 mM) came to 0.153%; in assay [2] (setting [6]), 8.89%.

With `CS(=O)(=O)c1cccc(CNc2nc(Nc3ccc4c(c3)CCC(=O)N4)ncc2C(F)(F)F)c1`, the nuclei count, normalised in assay [1] (setting [7]) was determined as 112%; in assay [1] (setting [8]) it was 104%; in assay [1] (setting [9]), 111%; in assay [1] (measured here: cell number at 24 h, Library stock concentration: 3.33 mM) it was 70.4%; in assay [1] (setting [3]), 48.4%; in assay [1] (setting [10]) it was 115%. Further, the nuclei count, normalised in assay [1] (setting [11]) is 109%; in assay [1] (setting [12]), 115%; in assay [1] (measured here: cell number at 48 h, Library stock concentration: 3.33 mM) it was 76.2%; in assay [1] (setting [4]), 28.9%. Further, the p53-positive nuclei, normalised in assay [2] (setting [13]) is 0.032% (inactive); in assay [2] (setting [14]), -0.135% (inactive); in assay [2] (setting [15]) it was 0.159% (inactive); in assay [2] (Library stock concentration: 3.33 mM) it was -0.301% (inactive); in assay [2] (setting [5]) it was 1.33% (inactive); in assay [2] (setting [16]) it was -0.0118%. In addition, the p53-positive nuclei, normalised in assay [2] (setting [17]) was -0.00681%; in assay [2] (setting [18]), 0.177%; in assay [2] (measured here: p53 positive nuclei at 24 h, Library stock concentration: 3.33 mM) it was -0.516%; in assay [2] (setting [6]) it was 0.847%.

As for `CN(c1ccccc1CNc1nc(Nc2ccc3c(c2)CC(=O)N3)ncc1C(F)(F)F)S(C)(=O)=O`, the nuclei count, normalised in assay [1] (setting [7]) is 112% and 102%; in assay [1] (setting [8]), 112% and 102%; in assay [1] (setting [9]), 83.1% and 86.6%; in assay [1] (setting [3]) it was 33.4% and 36.5%; in assay [1] (setting [10]), 116% and 109%; in assay [1] (setting [11]), 120% and 115%. The nuclei count, normalised was 81.2% and 88.6% in assay [1] (setting [12]); 22.6% and 25.6% in assay [1] (setting [4]). Also, the p53-positive nuclei, normalised in assay [2] (setting [13]) is -0.0383% (inactive) and 0.0654% (inactive); in assay [2] (setting [14]) it was 0.0612% (inactive) and 0.141% (inactive); in assay [2] (setting [15]) it was 1.2% (inactive) and 0.96% (inactive); in assay [2] (setting [5]), 55.4% (inactive) and 54.9% (active); in assay [2] (setting [16]), -0.06% and 0.248%; in assay [2] (setting [17]) it was 0.0578% and 0.322%. Moreover, the p53-positive nuclei, normalised is 0.201% and 0.404% in assay [2] (setting [18]); 43.5% and 27.2% in assay [2] (setting [6]).

With `CCCCC/C=C/C=C1/C=CC(=O)[C@@H]1C/C=C\CCCC(=O)O`, the figures for the nuclei count, normalised in assay [1] (setting [19]) and in assay [1] (setting [20]) were 106% and 102%, respectively. In addition, the p53-positive nuclei, normalised in assay [2] (concentration not given here) was 0.0559% (inactive); in assay [2] (setting [21]), 0.0826%.

For the compound `O=C(O)CCC/C=C\C[C@@H]1[C@@H](/C=C/[C@@H](O)COc2ccccc2)[C@H](O)C[C@@H]1O`, the nuclei count, normalised in assay [1] (setting [19]) stood at 96%; in assay [1] (setting [20]), 102%. The p53-positive nuclei, normalised in assay [2] (concentration not given here) is -0.0602% (inactive); in assay [2] (setting [21]), -0.00687%.

On to `CC(=O)Nc1ccc(S(=O)(=O)Nc2ccc([N+](=O)[O-])cc2)cc1`, for which the nuclei count, normalised was 87.2% in assay [1] (setting [19]) and 92.6% in assay [1] (setting [20]). In addition, the figures for the p53-positive nuclei, normalised in assay [2] (concentration not given here) and in assay [2] (setting [21]) were -0.0672% (inactive) and 0.0938%, respectively.

In the case of `O=C(N[C@@H](CO)[C@H](O)c1ccc([N+](=O)[O-])cc1)C(Cl)Cl`, the nuclei count, normalised in assay [1] (setting [19]) was found to be 109%; in assay [1] (setting [20]), 107%. The p53-positive nuclei, normalised in assay [2] (concentration not given here) is -0.175% (inactive); in assay [2] (setting [21]), -0.247%.

Regarding `COC(=O)C#Cc1ccc([N+](=O)[O-])cc1`, the nuclei count, normalised came out at 110% in assay [1] (measured here: cell number at 24 h, Library stock concentration: 500 nM); 114% in assay [1] (measured here: cell number at 24 h, Library stock concentration: 1.5 uM); 106% in assay [1] (measured here: cell number at 24 h, Library stock concentration: 4.6 uM); 116% in assay [1] (measured here: cell number at 24 h, Library stock concentration: 13.7 uM); 110% in assay [1] (measured here: cell number at 24 h, Library stock concentration: 41 uM); 103% in assay [1] (measured here: cell number at 24 h, Library stock concentration: 123 uM). Also, the nuclei count, normalised in assay [1] (measured here: cell number at 24 h, Library stock concentration: 370 uM) worked out at 118%; in assay [1] (measured here: cell number at 24 h, Library stock concentration: 1.111 mM), 107%; in assay [1] (measured here: cell number at 24 h, Library stock concentration: 3.333 mM), 74.6%; in assay [1] (setting [3]) it was 49.2%; in assay [1] (measured here: cell number at 48 h, Library stock concentration: 500 nM), 111%; in assay [1] (measured here: cell number at 48 h, Library stock concentration: 1.5 uM), 112%. For the same compound, the nuclei count, normalised worked out at 112% in assay [1] (measured here: cell number at 48 h, Library stock concentration: 4.6 uM); 112% in assay [1] (measured here: cell number at 48 h, Library stock concentration: 13.7 uM); 114% in assay [1] (measured here: cell number at 48 h, Library stock concentration: 41 uM); 106% in assay [1] (measured here: cell number at 48 h, Library stock concentration: 123 uM); 117% in assay [1] (measured here: cell number at 48 h, Library stock concentration: 370 uM); 108% in assay [1] (measured here: cell number at 48 h, Library stock concentration: 1.111 mM). Also, the nuclei count, normalised stood at 69.9% in assay [1] (measured here: cell number at 48 h, Library stock concentration: 3.333 mM) and 32.5% in assay [1] (setting [4]). The p53-positive nuclei, normalised in assay [2] (Library stock concentration: 500 nM) was -0.248% (inactive); in assay [2] (Library stock concentration: 1.5 uM), 0.113% (inactive); in assay [2] (Library stock concentration: 4.6 uM), -0.0386% (inactive); in assay [2] (Library stock concentration: 13.7 uM) it was 0.351% (inactive); in assay [2] (Library stock concentration: 41 uM) it was -0.0492% (inactive); in assay [2] (Library stock concentration: 123 uM), 0.00469% (inactive). In addition, the p53-positive nuclei, normalised is 0.132% (inactive) in assay [2] (Library stock concentration: 370 uM); -0.122% (inactive) in assay [2] (Library stock concentration: 1.111 mM); 0.307% (inactive) in assay [2] (Library stock concentration: 3.333 mM); 69.2% (active) in assay [2] (setting [5]); -0.0875% in assay [2] (measured here: p53 positive nuclei at 24 h, Library stock concentration: 500 nM); -0.0262% in assay [2] (measured here: p53 positive nuclei at 24 h, Library stock concentration: 1.5 uM). The p53-positive nuclei, normalised in assay [2] (measured here: p53 positive nuclei at 24 h, Library stock concentration: 4.6 uM) is -0.0872%; in assay [2] (measured here: p53 positive nuclei at 24 h, Library stock concentration: 13.7 uM), 0.099%; in assay [2] (measured here: p53 positive nuclei at 24 h, Library stock concentration: 41 uM), 0.0546%; in assay [2] (measured here: p53 positive nuclei at 24 h, Library stock concentration: 123 uM), -0.148%; in assay [2] (measured here: p53 positive nuclei at 24 h, Library stock concentration: 370 uM) it was -0.0792%; in assay [2] (measured here: p53 positive nuclei at 24 h, Library stock concentration: 1.111 mM), -0.148%. Also, the p53-positive nuclei, normalised in assay [2] (measured here: p53 positive nuclei at 24 h, Library stock concentration: 3.333 mM) is 0.591%; in assay [2] (setting [6]), 73.8%.
